Screens from PubChem BioAssay.
A selection: hits, their analogues and other compounds. The true share with any hit is near 11%.
Pf growth 48h: Primary qHTS for delayed death inhibitors of the malarial parasite plastid, 48 hour incubation; P. falciparum luciferase growth in erythrocytes, 48 h; Potency, µM (doses to about 28.7 µM), inactives show top-dose activity change, negative = inhibition, most hits filed as inhibitors; hit rate 5.9% among 310,000; AID 504832, 2011
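Luminescence readout; reporter = integrated firefly luciferase in P. falciparum. RBC culture at 2% hematocrit, 0.1% parasitemia final, 37 C/5% CO2; decreased signal taken as growth inhibition.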
AmpC inh detg: qHTS Inhibitors of AmpC Beta-Lactamase (assay with detergent) | P00811 | AmpC hydrolysis of nitrocefin, absorbance 480 nm, 0.01% Triton | Potency, µM (top dose mostly 114 µM), for the others: at the highest dose activity change, negative = inhibition, hits mostly inhibitors | hit rate 0.041% among 370,000;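 further: 0% = no-compound wells and -100% = no-enzyme wells; nearly all actives have a fitted effect of over 25% in size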
Target sequence (P00811 whole entry, looked up): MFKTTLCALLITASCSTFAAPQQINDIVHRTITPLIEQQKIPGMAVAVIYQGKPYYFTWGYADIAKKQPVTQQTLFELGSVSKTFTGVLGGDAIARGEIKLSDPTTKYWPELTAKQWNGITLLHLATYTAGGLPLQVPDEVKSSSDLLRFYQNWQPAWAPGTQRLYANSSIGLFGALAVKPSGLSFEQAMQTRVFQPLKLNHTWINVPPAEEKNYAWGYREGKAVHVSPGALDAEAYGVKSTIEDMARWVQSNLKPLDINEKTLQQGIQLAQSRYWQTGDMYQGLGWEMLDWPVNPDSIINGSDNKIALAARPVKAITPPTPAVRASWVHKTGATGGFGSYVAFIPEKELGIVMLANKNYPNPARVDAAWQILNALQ
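AmpC (5.3 nM in the dispensed reagent) in 20 mM phosphate pH 7.0 with 0.01% (detergent screen) or 0.0001% Triton X-100 was preincubated with compounds for 15 min at room temperature. Nitrocefin was then added from an 800 uM solution, and hydrolysis was followed at 480 nm.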
Pf growth 96h: Primary qHTS for delayed death inhibitors of the malarial parasite plastid, 96 hour incubation. P. falciparum luciferase reporter growth, 96 h. Potency, µM (series often up to 28.7 µM), for inactives: at the highest dose activity change, negative = inhibition, usual class: inhibitors. hit rate 6.9% among 320,000. AID 504834, 2011
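Readout is luminescence from an integrated firefly luciferase in P. falciparum. Red cells, 2% hematocrit and 0.05% parasitemia final, were cultured with compound through two parasite generations (96 hours) at 37 C, 5% CO2.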
AmpC no deterg: qHTS Inhibitors of AmpC Beta-Lactamase (assay without detergent) | P00811 | hit rate 0.52% among 330,000 | AmpC nitrocefin hydrolysis, absorbance 480 nm, 0.0001% Triton | Potency, µM (top dose mostly 57.1 µM), inactives show at the top dose activity change, negative = inhibition, hits mostly inhibitors | AID 485341, 2010;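 further: plate controls were no compound for no effect and no enzyme for full effect; nearly all actives have a fitted effect of over 20% in size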
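AmpC (5.3 nM in the dispensed reagent) in 20 mM phosphate pH 7.0 with 0.01% (detergent screen) or 0.0001% Triton X-100 was preincubated with compounds for 15 min at room temperature. Nitrocefin was then added from an 800 uM solution, and hydrolysis was followed at 480 nm.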
HCV inh: qHTS Assay for Inhibitors of Hepatitis C Virus (HCV); Huh7.5.1 HCVcc-Cre infection, luciferase reporter, 44 h; Potency, µM (highest dose often 41.8 µM), for the others: at the top dose activity change, negative = inhibition, actives largely listed as inhibitors; hit rate 3.4% among 340,000; AID 651820, 2012
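1,000 cells/well; 4 h culture; + compound; + HCVcc-Cre (~0.5 moi); 44 h; luciferase substrate, RT 15 min; read 15 sec.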
AMA1 RON2 block: qHTS for Inhibitors of AMA1-RON; Towards Development of Antimalarial Drug Lead: Primary Screen; Plasmodium falciparum AMA1 (3D7) - RON2 peptide interaction; AlphaScreen AMA1-biotinylated RON2 peptide binding; Potency, µM (titrated, usually from 58.2 µM), inactives show at the highest dose activity change, negative = inhibition, actives largely listed as inhibitors; hit rate 0.2% among 360,000; AID 720542, 2013;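 further: 0% = vehicle wells and -100% = peptide control; nearly all actives have a fitted effect of over 45% in size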
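AMA1 (3D7) with his tag at 25 nM final met compounds first, then biotinylated RON2 peptide at 25 nM; detection used donor plus acceptor beads, 10 µg/mL apiece, read by AlphaScreen after 30 min at room temperature.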
* marks the source's active call; other numbers are inactive results; ? = inconclusive; · = no result given; [ ] = another dose, or the depositor's remark. The call rests on the fitted dose curve; in most records, active means well fitted curve in the direction sought with a large enough effect; inconclusive means small, poorly fitted or top-dose-only effect, or another doubt; inactive means no such curve, though single readings can be large; an effect the other way counts as inactive or inconclusive. Unless noted, on the % scale 0 is the no-effect control and ±100 the full control effect; potency means the concentration at half of the fitted maximal effect.

SMILES	Pf growth 48h	AmpC inh detg	Pf growth 96h	AmpC no deterg	HCV inh	AMA1 RON2 block
COc1ccc(NC(=O)c2ccc(COc3ccccc3Br)o2)c(OC)c1	·	·	·	·	?	-5.6%
CCC(C)(C)n1nnnc1C(c1ccc(C)cc1)N1CCN(Cc2cccnc2)CC1 (stereo not drawn)	13.1µM*	?	-3.9%[5.75 µM]	65.7%	15.8%	0.8%
Cc1cc2cc(CN(C(=O)C3CC3)C3CCCC3)c3nnnn3c2cc1C	·	?	·	-14.4%	?	-9.5%
CCOc1ccccc1N1CC(O)=C(c2nc3ccccc3s2)C1=N	?	3.4%	·	-32.8%	?	25.2%
Cc1cc(O)c(CN2CCN(c3ccccc3)CC2)c2oc(=O)cc(C)c12	·	1.2%	·	·	·	·
CN(c1ccccc1)S(=O)(=O)c1ccc(NC(=O)c2ccccc2C(=O)O)cc1	·	·	·	·	2.3%	4.3%
O=C(Cn1cc(SCc2ccc(F)cc2)c2ccccc21)N1CCCC1	·	18.7%	·	·	·	·
COc1ccc(C(=O)NC2CCCCC2)cc1S(=O)(=O)N1CCOCC1	-13.9%	-7.6%	?	66.8%	15.2%	1.1%
CCCCCN(C(=O)CCC(=O)OCc1ccc(C(C)C)cc1)c1c(N)n(CCCC)c(=O)[nH]c1=O	35.5%	-8.2%	10.4µM*	28.9%	-20.2%	13.7%
CCOC(=O)c1cnc2cc(C)nn2c1-c1ccccc1	4.2%	1.2%	96.5%	-9.3%	-2.7%	9.8%
Cc1cccc(N2N=C(C(=O)O)CCC2=O)c1	9.28µM*	0.9%	?	-7.3%	14.3%	17.5%
Cc1ccc(-n2ncc3c2CCCC3NC(=O)CCN2CCCC2=O)cc1C (stereo not drawn)	-8.9%	-1.2%	?	31.2%	9.1%	-2.2%
COc1ccccc1NS(=O)(=O)c1cc(NC(=O)c2ccncc2)ccc1N1CCOCC1	?	-0.3%	14.7µM*	21.3%	?	4.9%
Cc1cccc(-c2nc(CN3CCCC(C(=O)N4CCN(c5cc(Cl)ccc5C)CC4)C3)c(C)o2)c1 (stereo not drawn)	·	15.3%	·	·	·	·
CCCCCCNC(=O)n1cc(F)c(=O)[nH]c1=O	4.26µM*	·	2.13µM*	·	·	·
CSc1ccc(CCNC(=O)c2cccc3c2C(=O)N(C2CCCCC2)C3)cc1	?	1.5%	10.4µM*	1.3%	11.2µM*	-6.9%
CCCCn1c(CNC(=O)C23CC4CC(CC(C4)C2)C3)nnc1SCC(=O)Nc1nnc(C)s1	3.0%	?	1.8%	11.6%	15.2%	0.0%
CC(C)(C)C(=O)NNC(=O)COc1ccc2ccccc2c1Br	5.9%	-0.5%	2.33µM*	-8.0%[2.29 µM]	11.0%	86.8%
COc1c(C)cc(C(=O)C2CCCN(C(=O)c3cc(C)n(C)n3)C2)cc1C (stereo not drawn)	-1.6%	1.4%	21.9%	44.5%	?	-2.2%
COc1ccc(Cn2c(SCC#N)nc3ccc(N4CCOCC4)cc3c2=O)cc1	-11.6%	?	0.5%	52.6%	5.01µM*	37.9%
COc1cccc(/C=N/NC(=O)c2ccccc2N(Cc2ccccc2)S(=O)(=O)c2ccccc2)c1OC	?	?	11.7µM*	11.2%	?	-28.6%
Cc1ccccc1C(=O)N1CCc2cc(-c3csc(NC(=O)CN4CCCC4)n3)ccc21	4.15µM*	-4.3%	-4.7%	69.8%	?	27.6%
CC1(C)O[C@H]2[C@@H](O1)[C@@H](C(=O)Nc1cc(F)ccc1F)O[C@@H]1OC(C)(C)O[C@@H]12	·	22.4%	·	·	·	·
Cc1cn2c(=O)c(S(=O)(=O)NCc3ccc(F)cc3)c(C)nc2s1	·	19.9%	·	·	·	·
CCOC(=O)N1CCN(C(=O)CN(Cc2ccc(Cl)cc2)S(=O)(=O)c2ccccc2)CC1	8.28µM*	0.8%	?	121.2%	-2.8%	-14.0%
SMILES	Pf growth 48h	AmpC inh detg	Pf growth 96h	AmpC no deterg	HCV inh	AMA1 RON2 block
CCN1CCN(Cc2ccc(NC(=O)c3cc(NC(=O)c4ccc5n[nH]nc5c4)cc(OC)c3)cc2C(F)(F)F)CC1	4.15µM*	5.4%	2.33µM*	-18.8%	-14.0%	55.5%
CCOC(=O)N1CCc2[nH]c3ccc(C)cc3c2C1	10.4%	3.6%	-17.5%	23.6%	?	39.8µM*
CC(C)CCNC(=O)c1sc2ccc(S(=O)(=O)N3CCCCC3)cc2c1N	13.1µM*	-13.4%	0.0%	-54.6%	?	-20.9%
CCOC(=O)C1=C(C)NC2=C(C(=O)C(C(=O)OCC)C(c3cccc(OC)c3)C2)C1c1ccccn1 (stereo not drawn)	8.28µM*	3.3%	5.86µM*	80.7%	21.4%	23.0%
CC(C)CCNC(=O)c1onc(CSc2ccc(F)cc2)c1C(=O)NCCC(C)C	4.15µM*	6.9%	?	-15.4%	6.9%	18.0%
COC(=O)c1ccc2c(c1)SC1=C(CCCC1=O)N2	?	-6.2%	?	-26.4%	?	?
O=C(COC(=O)c1cnc(Cl)c(Cl)c1)NCc1cccs1	0.0%	-6.4%	15.2%	-47.8%	12.4%	10.9%
COc1ccc(C(=O)N2CCc3cc(OC)c(OC)cc3C2c2cccc([N+](=O)[O-])c2)cc1OC (stereo not drawn)	13.1µM*	2.3%	?	-8.0%	-41.9%	-4.8%
CCOC(=O)C1CCN(C(=O)c2sc3nc(-c4ccccc4)cn3c2C)CC1	·	1.8%	·	96.3%	2.5%	-9.2%
CCOC(=O)c1c(NC(=O)c2cc(=O)c3c(C)cc(C)cc3o2)sc(C(C)=O)c1C	·	8.5%	·	·	·	·
CCCCOC(=O)c1ccc(NC(=O)c2cc(-c3ccccc3)on2)cc1	·	21.5%	·	·	·	·
Cc1cccc(CNC(=O)Cn2nc(C)n3c(cc4cc(F)ccc43)c2=O)c1	·	0.3%	·	·	·	·
CN(C)C/C=C(\c1ccc(Br)cc1)c1cccnc1	14.7µM*	-10.2%	?	5.8%	?	3.6%
Cc1ccc2c(c1)N(CCC(=O)NCc1ccccc1Cl)C(=O)CO2	·	10.0%	·	·	·	·
COc1ccc(C(C(=O)NC2CCCC2)N(Cc2cccnc2)C(=O)Cc2cccs2)cc1OC (stereo not drawn)	-14.0%	3.0%	-8.2%	8.2%	17.6%	10.6%
COc1ccc2nc(NC(=O)c3cc(C)oc3C)sc2c1	22.9%	-5.8%	-92.8%	-13.9%	?	91.0%
CCCCN(C)C(=O)C1CCC(Cn2c(=O)[nH]c3ccsc3c2=O)CC1 (stereo not drawn)	·	20.3%	·	·	·	·
CCn1c(SCC(=O)Nc2ccc3c(c2)oc2ccccc23)nnc1-c1ccc(N)cc1	·	0.7%	?	33.0%	11.2µM*	?
